The panel holds about 83,000 compounds, 20% with a hit somewhere; the sample as a whole holds those more often.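 Single-concentration screen, 48 h exposure, 96-well plates. Endpoint: percent growth. Below 10 = active.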 Activity calls are given as the source filed them.
These molecules were tested on ACHN renal (assay: NCI-60 one-dose screen, 48 h (100 = growth as untreated, 0 = no growth, -100 = all killed)). Conditions: 10 µM unless noted.

Row | SMILES | growth
1 | C=CCC1(CC)C(=O)NC(=S)NC1=O | 101% (inactive)
2 | NC(Cc1ccc2c(c1)OCO2)c1ccc2c(c1)OCO2 (configuration not stated) | 108% (inactive)
3 | O=C(CF)N(O)c1ccc(/C=C/c2ccccc2)cc1 | 13.9% (inactive)
4 | COc1ccc(/C=C(/C(=O)N2CCCC2)c2cc(OC)c(OC)c(OC)c2)cc1N | 45.2% (inactive)
5 | Nc1nc(N)c(-c2ccc(Cl)c(Cl)c2)c(/C=C/c2ccc(S(=O)(=O)F)cc2)n1 | 67.8% (inactive)
6 | Nc1c(Br)cc([N+](=O)[O-])cc1[N+](=O)[O-] | 125% (inactive)
7 | Oc1ccc(O)c2c1C1(Cl)C(Cl)=C(Cl)C2(Cl)C1(Cl)Cl | 48.2% (inactive)
8 | CN(C)P1(N(C)C)=NP(N(C)C)(N(C)C)=NP(N(C)C)(N(C)C)=N1 | 97.2% (inactive)
9 | CCCCNCCc1ccccn1 | 101% (inactive)
10 | CNC(=O)Oc1cccc(OC)c1 | 109% (inactive)
11 | C=C=[CH][Sn]([c]1ccccc1)([c]1ccccc1)[c]1ccccc1 | -49.4% (active)
12 | NC(=O)SCC(=O)Nc1ccc([As](=O)(O)O)cc1 | 100% (inactive)
13 | C[C@]12CC[C@H]3[C@@H](C[C@@H]4N=C(c5ccc(O)cc5)S[C@@]45C[C@H](O)CC[C@]35C)[C@@H]1CC[C@@H]2O | 46% (inactive)
14 | CC1(C)N=C(N)N=C(N)N1c1ccc(CCCCc2ccc(S(=O)(=O)F)cc2)cc1 | 39.2% (inactive)
15 | Nc1c(Br)cc2c3c(cccc13)-c1ccccc1-2 | 75.7% (inactive)
16 | COc1cc2c(cc1OC)CN(C)C(C)C2 (configuration not stated) | 106% (inactive)
17 | CC(C)C1c2ccc(O)cc2Oc2nc(N)c(C#N)c(N)c21 (configuration not stated) | 92.5% (inactive)
18 | c1ccc2nc(OCCN3CC3)ccc2c1 | 88% (inactive)
19 | CC1(C)N=C(N)N=C(N)N1c1ccc(CNC(=O)Nc2ccc(S(=O)(=O)F)c(Cl)c2)c(Cl)c1 | 52.9% (inactive)
20 | c1ccc(-c2ccc3ccccc3[o+]2)cc1 | 91.6% (inactive)
21 | CSc1ccccc1NP1(=O)OCC(C)([N+](=O)[O-])CO1 (configuration not stated) | 97.5% (inactive)
22 | CC1COC(=O)C1 (configuration not stated) | 108% (inactive)
23 | C[CH2][Pb]([CH2]C)([CH2]C)[O]C(=O)COc1ccccc1 | 11.5% (inactive)
24 | COc1ccc(/C=C\c2cc(OC)c(OC)c(OC)c2)cc1N/C=C\C(=O)c1c[nH]c2ccccc12 | 15% (inactive)
25 | CCCC(C)(C)c1ccc2c(c1)OC(C)(C)[C@@H]1CC=C(C)C[C@@H]21 | 105% (inactive)
26 | OC1(c2ccc(Cl)cc2Cl)c2ccccc2C2=NCCN21 (configuration not stated) | 103% (inactive)
27 | O=C(Nc1ccc(S(=O)(=O)F)cc1)Oc1ccccc1 | 106% (inactive)

Each molecule was assayed on CAKI-1 renal in the same assay as above. Conditions: 10 µM unless noted.

Row | SMILES | growth
28 | Fc1ccc(C2=NN(c3ccccc3)C(c3sc(N(CCCl)CCCl)nc3Cl)C2)cc1 (configuration not stated) | 62.2% (inactive)
29 | CC(=O)O[C@H]1CCC2(C)C(=CCC3C2CCC2(C)/C(=N/OC(=O)c4ccc(N(CCCl)CCCl)cc4)CCC32)C1 (some centres not stated) | 50.2% (inactive)
30 | O=C(N/N=C/c1ccc(N(CCCl)CCCl)cc1)c1cc(=O)[nH]c(=O)[nH]1 | 53.2% (inactive)
31 | O=[As]c1ccc(C(=O)c2ccc(Oc3ccccc3)cc2)cc1 (configuration not stated) | -53.7% (active)
32 | Cc1cc(NC(=O)NCCOc2ccc(N3C(N)=NC(N)=NC3(C)C)cc2Cl)ccc1S(=O)(=O)F | 95.1% (inactive)
33 | COc1ccc2c(c1)NC1=C(C(=O)OC1)C2c1cc(OC)c(OC)c(OC)c1 (configuration not stated) | 25.4% (inactive)
34 | C=CCc1ccc(OC(=O)Cc2ccccc2)c(OC)c1 | 95.2% (inactive)
35 | CC(C)(O)/C=C/C(=O)[C@](C)(O)[C@H]1[C@H](O)C[C@@]2(C)[C@@H]3CC=C4[C@@H](C=C(O)C(=O)C4(C)C)[C@]3(C)C(=O)C[C@]12C | -57.2% (active)
36 | C[C@]12CCc3sc(-c4ccc(Cl)cc4)nc3C1=CC[C@@H]1[C@@H]2CC[C@]2(C)C(=O)CC[C@@H]12 | 67.7% (inactive)
37 | NC(Cc1ccc2c(c1)OCO2)c1ccc2c(c1)OCO2 (configuration not stated) | 95.2% (inactive)
38 | O=C(CF)N(O)c1ccc(/C=C/c2ccccc2)cc1 | 11.9% (inactive)
39 | Nc1nc(N)c(-c2ccc(Cl)c(Cl)c2)c(/C=C/c2ccc(S(=O)(=O)F)cc2)n1 | 84.4% (inactive)
40 | Nc1c(Br)cc([N+](=O)[O-])cc1[N+](=O)[O-] | 92.8% (inactive)
41 | Oc1ccc(O)c2c1C1(Cl)C(Cl)=C(Cl)C2(Cl)C1(Cl)Cl | 34.6% (inactive)
42 | CN(C)P1(N(C)C)=NP(N(C)C)(N(C)C)=NP(N(C)C)(N(C)C)=N1 | 79% (inactive)
43 | CCCCNCCc1ccccn1 | 97% (inactive)
44 | CNC(=O)Oc1cccc(OC)c1 | 86.1% (inactive)
45 | C=C=[CH][Sn]([c]1ccccc1)([c]1ccccc1)[c]1ccccc1 | -40.4% (active)
46 | NC(=O)SCC(=O)Nc1ccc([As](=O)(O)O)cc1 | 109% (inactive)
47 | C[C@]12CC[C@H]3[C@@H](C[C@@H]4N=C(c5ccc(O)cc5)S[C@@]45C[C@H](O)CC[C@]35C)[C@@H]1CC[C@@H]2O | 61.3% (inactive)
48 | CC1(C)N=C(N)N=C(N)N1c1ccc(CCCCc2ccc(S(=O)(=O)F)cc2)cc1 | 40.8% (inactive)
49 | Nc1c(Br)cc2c3c(cccc13)-c1ccccc1-2 | 57.4% (inactive)
50 | COc1cc2c(cc1OC)CN(C)C(C)C2 (configuration not stated) | 101% (inactive)
51 | CC(C)C1c2ccc(O)cc2Oc2nc(N)c(C#N)c(N)c21 (configuration not stated) | 93.5% (inactive)
52 | c1ccc2nc(OCCN3CC3)ccc2c1 | 90.8% (inactive)
53 | CSc1ccccc1NP1(=O)OCC(C)([N+](=O)[O-])CO1 (configuration not stated) | 99.3% (inactive)
54 | CC1COC(=O)C1 (configuration not stated) | 96.1% (inactive)
55 | OC1(c2ccc(Cl)cc2Cl)c2ccccc2C2=NCCN21 (configuration not stated) | -21.8% (active)
56 | CC1(CF)NC(=O)NC1=O (configuration not stated) | 122% (inactive)
57 | O=C(Nc1ccc(S(=O)(=O)F)cc1)Oc1ccccc1 | 105% (inactive)

Source: PubChem BioAssay (NCI)
